Data as given in PubChem BioAssay (EPA / NIEHS).
Records with an inconclusive call do not appear. The source holds several records for some structures; these can differ, active in one and inactive in another. Active and inactive are the calls of the source. The calls were made as follows, unless noted: active = hit-call score of the fitted dose curve at least 0.9, where 1 is the maximum; inconclusive = response in the unintended direction; inactive = score below 0.9.

Columns and labels:
[1] = biological target: Bile acid receptor (Homo sapiens) (UniProt Q96RI1); assay: ATG_IR1_CIS: Attagene CIS-FACTORIAL HepG2 Assay for human Nuclear Receptor Subfamily 1 Group H Member 4 (NR1H4), IR1 submotif (AID 2282946; active = hit-call score of the fitted dose curve at least 0.9, where 1 is the maximum; inactive = score below 0.9); settings: IR1 reporter transcription, actives raise or lower the signal
Bile acid receptor (Homo sapiens), sequence (Q96RI1 whole entry, looked up): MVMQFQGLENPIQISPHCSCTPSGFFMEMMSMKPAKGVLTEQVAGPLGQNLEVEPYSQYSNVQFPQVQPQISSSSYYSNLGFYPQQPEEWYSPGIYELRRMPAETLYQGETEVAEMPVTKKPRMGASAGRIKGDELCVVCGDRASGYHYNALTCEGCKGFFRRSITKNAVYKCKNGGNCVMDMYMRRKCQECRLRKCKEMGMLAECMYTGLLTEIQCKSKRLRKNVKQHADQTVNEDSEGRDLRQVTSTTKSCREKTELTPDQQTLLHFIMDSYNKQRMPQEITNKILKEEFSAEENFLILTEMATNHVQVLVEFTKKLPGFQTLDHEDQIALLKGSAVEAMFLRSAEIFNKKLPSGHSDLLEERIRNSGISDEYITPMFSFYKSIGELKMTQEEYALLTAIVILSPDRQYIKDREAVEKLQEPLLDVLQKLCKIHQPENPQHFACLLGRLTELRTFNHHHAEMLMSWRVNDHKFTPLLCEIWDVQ
In short: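 HepG2 cells transiently transfected with multiplexed cis-element reporter units read endogenous transcription factor activity. After 24 h compound exposure, reporter mRNA was quantified by RT-PCR, fluorescent labelling, HpaI digestion and capillary electrophoresis; bidirectional fitting versus DMSO baseline.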

[2] = ATG_GAL4_TRANS: Attagene TRANS-FACTORIAL HepG2 Assay for GAL4 (Internal Marker) (AID 2282976); settings: HepG2 Attagene TRANS GAL4 internal marker reporter
In short: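 HepG2 cells transiently transfected with multiplexed GAL4-UAS reporter constructs were dosed for 24 h. Reporter mRNA was measured by RT-PCR, 6-FAM primer extension, HpaI digestion and capillary electrophoresis, and gain of signal was fitted relative to DMSO.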

[3] = biological target: Oxysterols receptor LXR-alpha (Homo sapiens) (UniProt Q13133); assay: ATG_LXRa_TRANS: Attagene TRANS-FACTORIAL HepG2 Assay for human Liver X Receptor alpha (LXRa) (AID 2282980); settings: HepG2 Attagene TRANS reporter, LXRa transactivation
Oxysterols receptor LXR-alpha (Homo sapiens), sequence (Q13133 whole entry, looked up, the tested form may be a part): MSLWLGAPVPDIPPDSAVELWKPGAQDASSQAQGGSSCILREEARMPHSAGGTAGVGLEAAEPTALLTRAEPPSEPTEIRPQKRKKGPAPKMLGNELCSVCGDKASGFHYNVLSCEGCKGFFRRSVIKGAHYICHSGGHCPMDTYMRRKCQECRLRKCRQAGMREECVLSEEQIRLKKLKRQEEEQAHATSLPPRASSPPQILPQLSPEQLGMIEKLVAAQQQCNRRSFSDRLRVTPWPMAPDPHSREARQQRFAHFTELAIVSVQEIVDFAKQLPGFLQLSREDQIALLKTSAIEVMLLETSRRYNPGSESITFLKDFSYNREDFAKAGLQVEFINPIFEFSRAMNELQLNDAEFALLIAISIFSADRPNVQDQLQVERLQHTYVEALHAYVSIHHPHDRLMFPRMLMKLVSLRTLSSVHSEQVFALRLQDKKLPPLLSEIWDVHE
In short: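 HepG2 cells were transiently transfected with multiplexed reporter units driven by chimeric LXRa–GAL4 fusion proteins, then dosed for 24 h. Reporter mRNA was quantified by RT-PCR, fluorescent labelling and capillary electrophoresis; gain of signal fitted against DMSO baseline.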

[4] = biological target: human Peroxisome Proliferator-activated Receptor alpha (PPARa), PPARA (gene 5465) (UniProt Q07869); assay: ATG_PPARa_TRANS: Attagene TRANS-FACTORIAL HepG2 Assay for human Peroxisome Proliferator-activated Receptor alpha (PPARa) (AID 2283001);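 as to AC50: potency for gain of reporter signal over DMSO so agonist or activator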
human Peroxisome Proliferator-activated Receptor alpha (PPARa), PPARA (gene 5465), sequence (Q07869 whole entry, looked up, the tested form may be a part): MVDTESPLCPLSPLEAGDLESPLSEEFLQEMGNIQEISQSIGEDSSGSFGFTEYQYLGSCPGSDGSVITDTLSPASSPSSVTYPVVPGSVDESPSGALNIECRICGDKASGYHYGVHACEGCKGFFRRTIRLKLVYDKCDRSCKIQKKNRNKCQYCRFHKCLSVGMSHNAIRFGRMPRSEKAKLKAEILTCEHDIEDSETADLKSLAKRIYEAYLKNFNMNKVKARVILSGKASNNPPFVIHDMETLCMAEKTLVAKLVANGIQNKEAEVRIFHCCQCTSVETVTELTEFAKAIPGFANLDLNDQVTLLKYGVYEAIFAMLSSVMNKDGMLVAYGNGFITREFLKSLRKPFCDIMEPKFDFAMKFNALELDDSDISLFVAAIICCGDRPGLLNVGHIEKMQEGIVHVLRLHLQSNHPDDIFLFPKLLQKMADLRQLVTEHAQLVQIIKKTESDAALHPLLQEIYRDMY
In short: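 Reporter transcripts quantified by RT-PCR plus capillary electrophoresis after 24 h treatment, fitted upward relative to DMSO. Cells: human HepG2 transiently carrying multiple GAL4-UAS reporter units driven by NR-Gal4 chimeras.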

[5] = biological target: human Thyroid Receptor alpha (THRa1), THRA (gene 7067) (UniProt P10827); assay: ATG_THRa1_TRANS: Attagene TRANS-FACTORIAL HepG2 Assay for human Thyroid Receptor alpha (THRa1) (AID 2283014)
human Thyroid Receptor alpha (THRa1), THRA (gene 7067), sequence (P10827 whole entry, looked up, the tested form may be a part): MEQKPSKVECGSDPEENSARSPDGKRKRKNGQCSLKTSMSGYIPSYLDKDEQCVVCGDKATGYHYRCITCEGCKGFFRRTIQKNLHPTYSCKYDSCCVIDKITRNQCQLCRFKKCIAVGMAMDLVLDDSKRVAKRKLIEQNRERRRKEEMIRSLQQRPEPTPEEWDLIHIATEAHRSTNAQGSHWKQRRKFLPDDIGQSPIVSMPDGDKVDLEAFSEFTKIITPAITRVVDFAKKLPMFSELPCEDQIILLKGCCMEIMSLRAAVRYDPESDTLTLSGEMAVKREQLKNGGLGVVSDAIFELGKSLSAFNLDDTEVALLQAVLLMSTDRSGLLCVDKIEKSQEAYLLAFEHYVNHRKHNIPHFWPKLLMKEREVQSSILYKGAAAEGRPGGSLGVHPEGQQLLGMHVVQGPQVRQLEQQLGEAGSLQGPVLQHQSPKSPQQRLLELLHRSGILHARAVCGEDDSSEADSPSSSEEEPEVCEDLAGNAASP
In short: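 HepG2 cells transiently transfected with multiplexed GAL4-UAS reporter units for exogenous chimeric THRa1-Gal4; reporter mRNA measured 24 h after dosing by RT-PCR, 6-FAM labelling, HpaI digestion and capillary electrophoresis. Gain-of-signal fitted versus DMSO baseline.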

[6] = TOX21_p53_BLA_p2_viability: Viability Assessment in the Tox21 HCT-116 p53 Agonism Beta-lactamase Assay, Phase 2 (AID 2283591);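 also: compound exposure lasted 16 h at 37 °C; actives lower the ATP signal meaning cytotoxicity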
In short: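 Cytotoxicity readout: CellTiter-Glo ATP luminescence, 30 min at room temperature, after the beta-lactamase read. Cells were HCT116 exposed 16 h at 37C to compounds pin-transferred at 217-fold dilution from DMSO stocks.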

[7] = TOX21_p53_BLA_p3_viability: Viability Assessment in the Tox21 HCT-116 p53 Agonism Beta-lactamase Assay, Phase 3 (AID 2283593);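 also: cells exposed to compound for 16 h before reading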
In short: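 Cellular ATP was quantified by CellTiter-Glo luminescence, read after 30 min at room temperature. Beforehand, HCT116 cells (4000/well) received compound 5 h post-seeding, 217-fold diluted from DMSO, then incubated 16 h at 37C.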

[8] = TOX21_p53_BLA_p4_viability: Viability Assessment in the Tox21 HCT-116 p53 Agonism Beta-lactamase Assay, Phase 4 (AID 2283597);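 also: hits lower the luminescence signal meaning cytotoxicity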
In short: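 Cytotoxicity was inferred from loss of CellTiter-Glo luminescence. HCT116 cells had been dosed with compounds after 5 h plating, incubated 16 h at 37C and 5% CO2, and exposed to the CCF4-AM substrate for 2 h.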

[9] = TOX21_p53_BLA_p5_viability: Viability Assessment in the Tox21 HCT-116 p53 Agonism Beta-lactamase Assay, Phase 5 (AID 2283600)
In short: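 Luciferase-coupled ATP quantitation of cells treated for 16 h (37C, 5% CO2) with test chemicals delivered in DMSO via a 217-fold dilution; 4000 cells/well; reagent incubated 30 min at room temperature before luminescence reading.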

[10] = biological target: Nuclear receptor subfamily 1 group I member 3 (Homo sapiens) (UniProt Q14994); assay: ATG_CAR_TRANS: Attagene TRANS-FACTORIAL HepG2 Assay for human Constitutive Androstane Receptor (CAR) (AID 2282969); settings: HepG2 Attagene TRANS-FACTORIAL CAR reporter;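 also: activators raise reporter mRNA above DMSO so AC50 marks induction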
Nuclear receptor subfamily 1 group I member 3 (Homo sapiens), sequence (Q14994 whole entry, looked up, the tested form may be a part): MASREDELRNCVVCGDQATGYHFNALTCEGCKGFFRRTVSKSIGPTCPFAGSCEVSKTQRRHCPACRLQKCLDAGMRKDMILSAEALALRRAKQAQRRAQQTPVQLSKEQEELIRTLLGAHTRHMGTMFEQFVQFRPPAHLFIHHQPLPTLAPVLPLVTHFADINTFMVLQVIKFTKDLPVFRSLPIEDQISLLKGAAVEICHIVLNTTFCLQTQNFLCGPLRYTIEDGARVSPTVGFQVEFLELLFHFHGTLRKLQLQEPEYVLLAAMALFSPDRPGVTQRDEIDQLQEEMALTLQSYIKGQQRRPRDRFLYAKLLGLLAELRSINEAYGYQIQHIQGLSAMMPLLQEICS
In short: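 Signal is reporter mRNA induction relative to DMSO, measured 24 h after dosing by RT-PCR with fluorescent primer extension and capillary electrophoresis. Human HepG2 liver cells carried transiently transfected chimeric NR-Gal4/GAL4-UAS reporter constructs.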

[11] = biological target: Oxysterols receptor LXR-beta (Homo sapiens) (UniProt P55055); assay: ATG_LXRb_TRANS: Attagene TRANS-FACTORIAL HepG2 Assay for human Liver X Receptor beta (LXRb) (AID 2282981); settings: HepG2 Attagene TRANS GAL4-LXRb reporter, mRNA
Oxysterols receptor LXR-beta (Homo sapiens), sequence (P55055 whole entry, looked up, the tested form may be a part): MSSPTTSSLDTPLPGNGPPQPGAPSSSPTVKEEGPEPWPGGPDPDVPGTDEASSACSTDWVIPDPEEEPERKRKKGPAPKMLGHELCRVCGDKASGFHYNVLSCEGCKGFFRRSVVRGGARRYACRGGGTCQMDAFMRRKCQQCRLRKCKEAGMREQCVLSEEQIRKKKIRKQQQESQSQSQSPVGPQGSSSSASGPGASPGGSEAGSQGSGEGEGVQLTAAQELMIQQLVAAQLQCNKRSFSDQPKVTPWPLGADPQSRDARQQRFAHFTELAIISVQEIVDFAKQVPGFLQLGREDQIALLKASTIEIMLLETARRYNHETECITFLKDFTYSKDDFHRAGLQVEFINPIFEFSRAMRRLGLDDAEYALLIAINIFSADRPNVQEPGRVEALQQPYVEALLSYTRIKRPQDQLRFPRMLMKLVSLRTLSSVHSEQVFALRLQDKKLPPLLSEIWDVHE
In short: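 After 24 h chemical treatment of transfected HepG2 cells carrying exogenous NR-Gal4 chimeras, reporter mRNA was quantified by fluorescent RT-PCR and capillary electrophoresis; activity taken as increase over DMSO controls.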

[12] = biological target: Hepatocyte nuclear factor 4-alpha (Homo sapiens) (UniProt P41235); assay: ATG_HNF4a_TRANS: Attagene TRANS-FACTORIAL HepG2 Assay for human Hepatocyte Nuclear Factor 4 alpha (HNF4a) (AID 2282982); settings: HepG2 HNF4a transactivation reporter, mRNA readout
Hepatocyte nuclear factor 4-alpha (Homo sapiens), sequence (P41235 whole entry, looked up, the tested form may be a part): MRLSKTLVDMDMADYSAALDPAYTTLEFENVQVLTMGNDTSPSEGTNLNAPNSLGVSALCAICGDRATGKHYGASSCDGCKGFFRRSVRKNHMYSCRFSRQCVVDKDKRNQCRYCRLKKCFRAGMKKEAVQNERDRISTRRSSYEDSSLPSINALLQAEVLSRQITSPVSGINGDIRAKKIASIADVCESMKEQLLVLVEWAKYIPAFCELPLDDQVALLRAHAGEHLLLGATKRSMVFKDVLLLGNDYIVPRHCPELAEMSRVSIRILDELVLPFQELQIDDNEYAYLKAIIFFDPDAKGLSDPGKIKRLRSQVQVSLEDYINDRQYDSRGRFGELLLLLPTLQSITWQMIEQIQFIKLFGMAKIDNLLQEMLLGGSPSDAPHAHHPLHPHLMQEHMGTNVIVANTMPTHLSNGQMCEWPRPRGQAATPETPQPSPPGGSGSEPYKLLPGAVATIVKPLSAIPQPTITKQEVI
In short: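 Activity of an exogenous HNF4a–Gal4 fusion scored as induced GAL4-UAS reporter transcripts after 24 h chemical exposure of transfected human HepG2 cells. Read-out via RT-PCR with 6-FAM labelling and capillary electrophoresis; rise over DMSO baseline.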

[13] = biological target: human Retinoid X Receptor beta (RXRb), RXRB (gene 6257) (UniProt P28702); assay: ATG_RXRb_TRANS: Attagene TRANS-FACTORIAL HepG2 Assay for human Retinoid X Receptor beta (RXRb) (AID 2283013)
In short: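 Readout is reporter transcript induction after 24 h dosing. It is measured by RT-PCR of total RNA followed by fluorescent capillary electrophoresis. HepG2 liver cells carry transfected multiple reporter units driven by an exogenous RXRb-Gal4 fusion; activity is relative to DMSO.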

[14] = biological target: human Vitamin D Receptor (VDR), VDR (gene 7421) (UniProt P11473); assay: ATG_VDR_TRANS: Attagene TRANS-FACTORIAL HepG2 Assay for human Vitamin D Receptor (VDR) (AID 2283022)
human Vitamin D Receptor (VDR), VDR (gene 7421), sequence (P11473 whole entry, looked up, the tested form may be a part): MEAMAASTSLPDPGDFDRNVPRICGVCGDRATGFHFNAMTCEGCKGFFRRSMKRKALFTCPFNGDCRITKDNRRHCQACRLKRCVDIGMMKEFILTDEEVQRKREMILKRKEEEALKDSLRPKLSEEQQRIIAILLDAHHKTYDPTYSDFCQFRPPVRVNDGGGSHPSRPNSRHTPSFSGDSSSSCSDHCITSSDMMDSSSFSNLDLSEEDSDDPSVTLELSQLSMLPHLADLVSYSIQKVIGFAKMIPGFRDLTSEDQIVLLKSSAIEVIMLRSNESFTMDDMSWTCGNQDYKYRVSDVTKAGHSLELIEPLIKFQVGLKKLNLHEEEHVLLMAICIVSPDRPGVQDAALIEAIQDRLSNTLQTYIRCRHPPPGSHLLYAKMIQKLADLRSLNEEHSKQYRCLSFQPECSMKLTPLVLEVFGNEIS
In short: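 HepG2 cells were transiently transfected with multiple GAL4-UAS reporter units, so signal reflects exogenous chimeric receptor-Gal4 activity. After 24 h compound exposure, reporter mRNA was measured by RT-PCR, fluorescent labelling and capillary electrophoresis, fitted for gain of signal versus DMSO.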

[15] = ACEA_ER_AUC_viability: ACEA Biosciences xCELLigence Real-Time Cell Analysis on Estrogen Receptor Agonism for Viability (AID 2283782);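 also: hit means loss of impedance signal meaning reduced cell growth or viability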
In short: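 Viability endpoint: reduced impedance area under the curve relative to DMSO, recorded by real-time electrode sensing over ~80 h of continuous exposure. Duplicate plates of T47D in hormone-depleted medium; eight concentrations, 1:4 dilutions, 100 uM maximum.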

[16] = biological target: Retinoic acid receptor alpha (Homo sapiens) (UniProt P10276); assay: ATG_DR5_RAR_CIS: Attagene CIS-FACTORIAL HepG2 Assay for human Retinoic Acid Receptor Alpha (RARE), DR5 submotif (AID 2282934; active = hit-call score of the fitted dose curve at least 0.9, where 1 is the maximum; inactive = score below 0.9;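 as to AC50: reporter responds to endogenous RAR alpha beta and gamma in HepG2 not RARA alone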); settings: HepG2 Attagene cis-factorial RARE DR5 reporter, mRNA; actives raise or lower the signal
In short: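 Transient MRTU transfection of HepG2; 24 h compound treatment; TriZol RNA, oligo(dT) RT, PCR, FAM labelling, capillary electrophoresis. Bidirectional fit vs DMSO. Endogenous TF activity at DR5 RARE.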

[17] = ATG_M_19_TRANS: Attagene TRANS-FACTORIAL HepG2 Assay for M19 Transcription Factor (Internal Marker) (AID 2282974); settings: HepG2 Attagene TRANS-FACTORIAL M19 internal marker reporter
In short: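 Background-control readout: after 24 h chemical exposure of transfected HepG2 carrying GAL4-driven reporter units, RNA was reverse-transcribed, amplified, fluorescently labeled and sized by capillary electrophoresis; gain-of-signal fit against DMSO.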

[18] = biological target: human Peroxisome Proliferator-activated Receptor delta (PPARd), PPARD (gene 5467) (UniProt Q03181); assay: ATG_PPARd_TRANS: Attagene TRANS-FACTORIAL HepG2 Assay for human Peroxisome Proliferator-activated Receptor delta (PPARd) (AID 2283002)
human Peroxisome Proliferator-activated Receptor delta (PPARd), PPARD (gene 5467), sequence (Q03181 whole entry, looked up, the tested form may be a part): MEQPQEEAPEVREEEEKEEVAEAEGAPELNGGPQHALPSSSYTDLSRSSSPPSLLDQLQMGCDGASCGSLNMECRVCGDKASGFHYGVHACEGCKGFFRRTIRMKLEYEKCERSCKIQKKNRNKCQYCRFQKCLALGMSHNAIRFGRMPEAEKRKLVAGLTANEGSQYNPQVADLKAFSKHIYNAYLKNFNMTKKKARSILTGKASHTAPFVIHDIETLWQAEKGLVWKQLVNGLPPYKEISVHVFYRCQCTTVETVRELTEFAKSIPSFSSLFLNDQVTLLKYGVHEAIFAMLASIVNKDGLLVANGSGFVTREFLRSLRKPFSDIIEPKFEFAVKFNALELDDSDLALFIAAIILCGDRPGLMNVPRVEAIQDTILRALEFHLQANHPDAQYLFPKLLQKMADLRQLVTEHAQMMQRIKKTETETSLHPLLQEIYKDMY
In short: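 Transient HepG2 transfection (multiple GAL4-UAS RTUs, chimeric receptor-Gal4); 24 h dosing; total RNA → oligo(dT) RT → PCR → 6-FAM primer extension → HpaI cut → CE. Positive direction vs DMSO.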

[19] = CCTE_Harrill_HTTr_Apoptosis_MCF7: CCTE's 6-hour Apoptosis Assessment for the High-Throughput Transcriptomics (HTTr) Platform, in MCF-7 cells cultured in DMEM + 10% fetal bovine serum, Harrill Lab (AID 2284011; active = hit-call score of the fitted dose curve at least 0.9, where 1 is the maximum; inactive = score below 0.9)
In short: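 MCF-7 cells in DMEM + 10% fetal bovine serum were exposed to chemicals for 6 hours over an eight-point dilution series. Caspase-3/7 activation was imaged by high content imaging with CellEvent Caspase 3/7 Green; bidirectional fitting used DMSO as baseline.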

[20] = biological target: human RAR-related Orphan Receptor beta (RORb), RORB (gene 6096) (UniProt Q92753); assay: ATG_RORb_TRANS: Attagene TRANS-FACTORIAL HepG2 Assay for human RAR-related Orphan Receptor beta (RORb) (AID 2283010)
human RAR-related Orphan Receptor beta (RORb), RORB (gene 6096), sequence (Q92753 whole entry, looked up, the tested form may be a part): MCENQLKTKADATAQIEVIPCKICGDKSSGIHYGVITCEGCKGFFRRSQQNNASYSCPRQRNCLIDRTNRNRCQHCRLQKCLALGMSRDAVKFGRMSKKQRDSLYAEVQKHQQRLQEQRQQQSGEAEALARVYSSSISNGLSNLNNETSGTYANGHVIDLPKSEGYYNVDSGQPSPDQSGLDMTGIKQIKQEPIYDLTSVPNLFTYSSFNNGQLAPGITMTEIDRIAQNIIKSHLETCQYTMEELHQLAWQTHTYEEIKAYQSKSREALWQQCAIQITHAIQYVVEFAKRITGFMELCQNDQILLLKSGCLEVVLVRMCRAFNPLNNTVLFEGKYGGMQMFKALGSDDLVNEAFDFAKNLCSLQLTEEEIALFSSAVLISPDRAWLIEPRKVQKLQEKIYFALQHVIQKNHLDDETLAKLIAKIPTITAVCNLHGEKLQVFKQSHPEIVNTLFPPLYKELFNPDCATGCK
In short: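 Read-out is reporter mRNA induction, quantified by RT-PCR with fluorescent capillary electrophoresis, 24 h post-dose in transiently transfected HepG2 expressing exogenous NR-Gal4 chimera. Activity fitted upward versus DMSO.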

Measured: AC50

Oc1ccc(C2(c3ccc(O)cc3)c3ccccc3-c3ccccc32)cc1
inactive: [1] | [2] | [3] | [4] | [5] | [6] | [8]
active: [7] 0.237 µM | [9] 74 µM

O=P(O)(Oc1ccccc1)Oc1ccccc1
not listed: [7] | [8] | [9] | [16] | [17] | [18] | [19] | [20]
inactive: all other assays above

CC1(C)CC(=O)CC(C)(C)N1[O]
not listed: [3] | [4] | [5] | [7] | [13] | [19] | [20]
inactive: all other assays above

O=CNC(N1CCN(C(NC=O)C(Cl)(Cl)Cl)CC1)C(Cl)(Cl)Cl (configuration not stated)
inactive: [2] | [3] | [11] | [12] | [18] | [5] | [14] | [8] | [9] | [15] | [19]

CC(=O)/C=C/c1ccccc1
active: [4] 38.8 µM | [15] 85.1 µM
inactive: [10] | [11] | [12] | [18] | [20] | [13] | [14]

CC(C)CCCCCCCOP(=O)(Oc1ccccc1)Oc1ccccc1
not listed: [3] | [4] | [5] | [12] | [16] | [17] | [19] | [20]
inactive: all other assays above

Cc1ccccc1CCl
inactive: [16] | [10] | [2] | [11] | [4] | [18] | [20] | [13] | [9] | [15]

CCCCCCCCCCCC#N
active: [1] 165 µM | [13] 44.5 µM
inactive: [10] | [17] | [3] | [4] | [18] | [20] | [5] | [9] | [15]

CC1OC(C)OC(C)O1 (configuration not stated)
active: [7] 42.6 µM
inactive: [1] | [17] | [2] | [12] | [18] | [20] | [5] | [6] | [7] | [9] | [15]

O=P1(NCCCl)OCCCN1CCCl (configuration not stated)
inactive: [16] | [17] | [11] | [12] | [4] | [20] | [19]
active: [15] 37.7 µM

O=[N+]([O-])O.O=[N+]([O-])O.[Cd]
inactive: [17] | [2] | [11] | [12] | [20] | [7] | [8]
active: [16] 2.08 µM | [6] 59.2 µM

Cc1cc(C)c(C2=C(OC(=O)CC(C)(C)C)C3(CCCC3)OC2=O)c(C)c1
inactive: [1] | [10] | [17] | [2] | [12] | [15]
